# In the library only some 3.5% were active in any assay of this set; here they are far more common.
# GPR151 ag = human GPR151 activation; PathHunter beta-arrestin GPR151 cells, luminescence; activation, % at 11.2 µM; 650,000 compounds, 1% hits; in the data active = activation above about 4.9%
# Target sequence (Q8TDV0 whole entry, looked up): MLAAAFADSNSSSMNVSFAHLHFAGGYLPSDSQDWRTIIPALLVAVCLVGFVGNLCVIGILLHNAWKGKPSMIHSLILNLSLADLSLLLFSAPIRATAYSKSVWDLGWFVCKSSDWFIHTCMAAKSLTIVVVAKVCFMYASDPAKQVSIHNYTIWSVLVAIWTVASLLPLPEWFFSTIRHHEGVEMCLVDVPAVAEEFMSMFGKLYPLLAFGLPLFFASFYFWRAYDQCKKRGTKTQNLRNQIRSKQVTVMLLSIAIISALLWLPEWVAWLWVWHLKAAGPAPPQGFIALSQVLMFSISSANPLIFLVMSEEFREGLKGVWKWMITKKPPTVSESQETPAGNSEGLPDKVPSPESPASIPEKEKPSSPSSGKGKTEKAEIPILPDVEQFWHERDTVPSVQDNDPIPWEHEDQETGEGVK
# MITF inh = human MITF inhibition, primary screen; O75030; 650,000 compounds, 0.91% hits; inhibition, % at 2.6 µM; AlphaScreen MITF homodimerization, bead proximity signal; AID 1259374; in the data active = inhibition above about 50%
# FBW7 act = activators of human E3 ligase FBW7 | Q969H0 | AlphaScreen FBW7–phospho-cyclin E peptide binding, activator screen | normalized activity (activation), % at 26.1 µM | 650,000 compounds, 0.13% hits | AID 1259310; in the data active = normalized activity above about 1.9%;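 note: purified mutant Fbw7 with reduced substrate affinity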
# TEAD-YAP inh = TEAD-YAP interaction inhibition; HEK-TIYL cells, TEAD-Gal4/YAP UAS-luciferase luminescence; inhibition, % at 9.12 µM; 640,000 compounds, 1.4% hits; in the data active = inhibition above about 32%
# Hits are given with their value; n = inactive; x = no result shown.
SMILES,GPR151 ag,MITF inh,FBW7 act,TEAD-YAP inh
CCCC/C=C/c1cnn2c(N3CCC[C@H]3CO)ccnc12,n,n,n,n
CCNC(=S)NNC(=O)c1ccc(NC(=O)CC#N)cc1,n,n,n,n
O=c1cc(-c2ccccc2)nc2nn[nH]n12,n,n,n,n
CC1CC(C)CN(S(=O)(=O)c2ccc(C(=O)Nc3nc(-c4ccc(Br)s4)cs3)cc2)C1 (centres undefined),n,n,n,n
COc1cccc(NC(=O)c2ccc(NC(=O)C(C)(C)C)cc2)c1,n,n,n,n
Cc1sc(NC(=O)CSc2nnnn2-c2ccccc2)nc1-c1ccccc1,n,n,n,n
COc1cc2nc(Nc3nccc4ccccc34)nc(NC3CC3)c2cc1OC,n,n,n,n
COc1ccc(S(=O)(=O)NC(C)(C)CO)cc1N(C)S(=O)(=O)c1ccc(C)cc1,n,n,n,n
COCCCN=Cc1c(-c2ccccc2)[nH]n(-c2ccc([N+](=O)[O-])cc2)c1=O,n,n,n,n
N#CC1=C2SCC(O)(c3ccc(F)cc3)N2C(=O)CC1c1cccc(F)c1 (centres undefined),n,n,n,53.7
COCCOC(=O)c1[nH]c2c(c1C)C(=O)CC(c1ccccc1)C2 (centres undefined),n,n,n,49
CCOC(=O)c1cc(S(=O)(=O)N(C)c2ccc(C)cc2)cn1C,n,n,n,n
Cc1c(C(=O)NC2=NCCS2)oc2ccccc12,n,n,n,38
Cc1cc(C)n(CCNC2CCN(c3cccc(NC(=O)CC4CCCC4)c3)CC2)n1,n,n,n,41.5
Cc1c(-c2ccc(-c3ccccc3)cc2)[n+](CC(=O)c2ccccc2)c2ccccn12,n,n,n,56.3
CCOc1ccc(-n2nc(C(=O)Nc3cc(C)c(Cl)cc3OC)c3ccccc3c2=O)cc1,n,n,n,n
CC(C)(C)c1nc2scc(-c3ccccc3)c2c(=O)o1,n,n,n,n
C/C(=N\N=C1\NC(=O)CS1)c1cccc2ccccc12,n,n,n,n
Cc1ccn2cc(-c3ccc(Cl)cc3)nc2c1,n,n,n,78
O=C(O)CCCN1C(=O)/C(=C/c2ccccc2F)SC1=S,n,n,n,54
CC(=O)c1ccc(C(=O)N2CCOc3ccc(CN4CCN(C(C)=O)CC4)cc3C2)cc1,n,n,2.3,n
CC(=O)Nc1cc(OC(C)=O)c2nonc2c1OC(C)=O,n,n,n,99
COc1cc(-c2nc(Nc3ccc(Cl)cc3)c3ccccc3n2)cc(OC)c1OC,n,n,n,n
Brc1ccc(CSc2nn3cnnc3s2)cc1,n,n,n,52.7
Cc1ccc(C(=O)/C=C/c2ccc(-c3cccc(C(F)(F)F)c3)o2)cc1,n,n,n,n
SMILES,GPR151 ag,MITF inh,FBW7 act,TEAD-YAP inh
Cc1ccc(S(=O)(=O)N2CCc3ccccc32)cc1[N+](=O)[O-],n,n,n,56
COc1ccc(C(=O)Nn2c(SCC(=O)N3CCC(C)CC3)nc3ccccc3c2=O)cc1,n,n,n,82.4
Cc1sc(Nc2ccc(Br)cc2)nc1-c1ccc(Cl)cc1,n,n,n,n
COc1ccc(CCNc2nc(NCCCN3CCCC3=O)nc3c2ncn3-c2ccsc2)cc1,n,n,n,n
O=C(CSc1nc2c(sc(=S)n2-c2ccccc2)c(=O)n1-c1ccccc1)NC1CCCCC1,n,n,n,n
O=C1/C(=C/c2ccccc2)SC(=S)N1N1C(=O)c2ccccc2C1=O,n,n,n,n
COc1ccc(/C=C2\Oc3cc(OC(=O)c4ccncc4)ccc3C2=O)cc1,n,n,n,68
COCC1CCCN(Cc2c(C(=O)N3CCCN(C)CC3)nc3sccn23)C1 (centres undefined),n,n,n,n
O=C(CCl)Nc1cccc(C(F)(F)F)c1,n,n,n,34
Cc1ccc(/C=C2/SC(=S)N(c3ccc(CC(=O)O)cc3)C2=O)o1,n,59.0,n,n
COC1(C)N(c2ccc(C)cc2)CC(=Nc2ccc(C)cc2)N1c1ccc(C)cc1 (centres undefined),n,n,n,38
O=C(O)c1cccc2c1NC(c1ccccc1[N+](=O)[O-])C1CC=CC21 (centres undefined),n,66.5,n,n
O=Cc1ccc(OCc2ccc3c(c2)OCO3)c(Cl)c1,n,n,n,72
COc1cccc(CC2(CO)CCN(C(=O)Cn3cnnn3)CC2)c1,n,n,n,n
OCC1CCCN1c1nc(NCCc2ccc(O)cc2)c2ncn(-c3ccccc3)c2n1 (centres undefined),n,n,n,43.4
COc1ccc(CCNc2cc(N3CCN(C(C)=O)CC3)ccc2[N+](=O)[O-])cc1OC,n,n,n,46
CCCNC(=O)c1cc(NCc2ccc3c(c2)OCO3)nc2ccccc12,n,n,n,n
c1cc(Nc2ccc(N3CCOCC3)cc2)nc(NCc2ccc3c(c2)OCO3)n1,n,n,n,38
Cc1cc(OCCCN2CCOCC2)ccc1C(C)C,n,n,n,n
Fc1ccccc1-c1cnn2ccc(NCc3cccnc3)nc12,n,n,n,41.6
COc1ccc(CCNc2cc(N3CCN(S(=O)(=O)N(C)C)CC3)ccc2[N+](=O)[O-])cc1OC,n,n,n,39
CCCC(=O)N(c1ccc2oc(C)c(C(=O)OCC)c2c1)S(=O)(=O)c1ccc(CC)cc1,n,n,n,n
CCCN1CCN(c2cc(Nc3cccc(OC)c3)c3c4c(onc24)-c2ccccc2C3=O)CC1,n,61.3,n,n
CCOC(=O)c1c(NC(=O)Cc2ccccc2)sc2c1CCN(C(=O)OCC)C2,n,n,5.2,n
Cc1occc1C(=O)NCc1ccco1,n,n,n,n
SMILES,GPR151 ag,MITF inh,FBW7 act,TEAD-YAP inh
CCc1cccc2c(/C=N/NC(=O)c3n[nH]c(=O)c4ccccc34)c[nH]c12,n,n,n,47.2
COc1cc(-c2ccc(N=Nc3ccc4c(S(=O)(=O)O)cc(S(=O)(=O)O)c(N)c4c3O)c(OC)c2)ccc1N=Nc1ccc2c(S(=O)(=O)O)cc(S(=O)(=O)O)c(N)c2c1O,n,77,n,x
O=C(Nc1ccc2c(c1)OCO2)c1nn2c(C(F)(F)F)cc(-c3ccc(Cl)cc3)nc2c1Cl,n,n,n,n
Cc1cc(NC(=O)c2ccccc2Cl)ccc1O,n,n,n,83
O=C(COc1ccccc1)N/N=C\c1ccc(O)cc1,n,n,2.1,n
O=C(c1cccc(-n2c(=S)[nH]c3cc(Cl)ccc3c2=O)c1)N1CCCC1,n,n,n,n
CCN1C(=O)/C(=C\c2cc(C)n(-c3ccccc3F)c2C)C(C(=O)OC)=C1C,n,n,n,37.9
CC(=NCCO)c1c(-c2ccccc2)[nH]n(-c2nc3ccccc3s2)c1=O,n,n,n,n
Cc1ccc2nc(-c3ccccc3Br)cn2c1,n,n,n,73
NC(c1nc2ncc(-c3ccncc3)cc2[nH]1)c1ccc(F)cc1F (centres undefined),n,n,3.5,n
O=C(Nc1nccs1)c1ccc(OCc2ccc3ccccc3n2)cc1,n,n,5.6,n
CCOC(=O)C1(Cc2ccc(OC)cc2)CCN(S(=O)(=O)c2ccccc2F)CC1,n,n,n,n
O=C(O)CCC/C=C\C[C@@H]1[C@@H](CCC(=O)CCc2ccccc2)[C@H](O)C[C@@H]1O,n,n,x,x
Cc1ccccc1S(=O)(=O)Cc1ccc(C(=O)N2CCCCC2)o1,n,n,n,n
Cc1nc(/C=C/c2ccc(Cl)cc2)sc1C(=O)O,n,n,n,59.6
Cc1ccc(NCc2nnc(SCC(=O)NCc3ccco3)n2C)cc1,n,n,n,n
N#Cc1cc(-c2ccnc(Nc3ccc(-n4cnc(N5CCCC(O)C5)n4)cc3)n2)cc(N2CCOCC2)c1 (centres undefined),n,n,n,n

# High-throughput results as filed in PubChem BioAssay.
